Compound activity as filed in PubChem BioAssay.
Only a sample is shown.
aSyn 5UTR act – Activators via SNCA 5'UTR binding, MLPCN. AID 1814. alpha-synuclein 5'UTR reporter, activators screen. activity score, % (tested at 7.5 µM), hits read low. 7.1% of 300,000 active; in the data active = activity score below about -60%
Each line names hits and unclear results; the compound was inactive in the other large screens.

C/C(=N\NC(=O)c1c(Cl)c(C)nn1C)c1cccc(NC(=O)COc2ccccc2)c1	aSyn 5UTR act -80
CCS(=O)(=O)N1Cc2ccccc2CC1C(=O)Nc1nc2ccccc2[nH]1 (configuration not stated)	aSyn 5UTR act -101
COc1ccc2[nH]c3c(=O)n4c(nc3c2c1)SCCC4	aSyn 5UTR act -92
O=C(Nc1ccc(F)cc1)c1ccc2ncsc2c1	aSyn 5UTR act -176.3
Cc1ncoc1C(=O)Nc1ccc2c(c1)OCCO2	aSyn 5UTR act -63
CC1C(=O)C(C)C(c2ccc(Cl)cc2)NC1c1ccc(Cl)cc1 (configuration not stated)	none
COc1cc(CNCc2ccccn2)ccc1OCc1ccc(Cl)cc1	aSyn 5UTR act -66
NC(=O)N/N=C/c1sc(N2CCCCC2)nc1-c1cccs1	aSyn 5UTR act -67
CCOC(=O)C1CCN(C(=O)CCc2c(C)nc3cc(-c4ccccc4)nn3c2C)CC1	none
O=C(NCc1nc2ccccc2[nH]1)c1cccs1	aSyn 5UTR act -64
COc1ccc(C=C2c3ccccc3C(=O)c3ccccc32)c(OC)c1	none
O=C(NCCC1CCCC1)c1cccs1	aSyn 5UTR act -69.2
Cc1nc(-c2ccc(NC(=O)C3CCCCC3)cc2)cs1	aSyn 5UTR act -173.7
COC(=O)Nc1nc2ccc(Br)cc2s1	aSyn 5UTR act -148
Cc1ccc(N=Nc2cc(C)ccc2O)c(C)c1	aSyn 5UTR act -214.9
COC(=O)Nc1nc2c(C)cccc2s1	aSyn 5UTR act -92
CC(C)OC(=O)c1ccc(NC(=O)c2ccco2)cc1	aSyn 5UTR act -140
CSc1nc(O)c(/C=C2\C=Nc3ccccc32)[nH]1	aSyn 5UTR act -221
CC(C)(C)c1ccc(NC(=O)c2ccc(=O)[nH]n2)cc1	aSyn 5UTR act -102
CC(/C=N/NC(=O)c1cc(-c2ccc(Cl)cc2)nc2ccccc12)=C\c1ccco1	none
O=C(NCCS(=O)(=O)NCCc1ccccc1)c1ccccc1	aSyn 5UTR act -62.1
CCc1ccc(-c2nc(CSCC(=O)N3CCN(c4ccccn4)CC3)c(C)o2)cc1	none
C(=C\c1nc(N2CCCCCC2)c2ccccc2n1)/c1ccccc1	aSyn 5UTR act -71
O=C(Nc1ccc(NC(=O)C2CCCCC2)nc1)c1cccs1	aSyn 5UTR act -124
O=C(N/N=C/c1ccc(F)cc1)c1ccccc1	aSyn 5UTR act -151.7
Cc1ccc(C)c(OCC(=O)Nc2cc(C)on2)c1	aSyn 5UTR act -80
O=C(CCC(=O)Nc1ccccc1)N/N=C/c1ccc2c(c1)OCO2	aSyn 5UTR act -63
C/C(=N/NC(=O)c1ccccn1)c1ccc(O)cc1	aSyn 5UTR act -90
CC(=O)c1c(C)[nH]c(C(=O)Nc2cccc(S(=O)(=O)N(C)C)c2)c1C	aSyn 5UTR act -153.4
COc1ccc(NC(=O)c2[nH]c(C)c(C(C)=O)c2C)cc1	aSyn 5UTR act -193
Cc1ccc(-c2csc3nc4c5ccccc5c(NCCCN(C)C)nn4c(=O)c23)cc1	none
Cc1ccc(NC(=S)N2CCn3cccc3C2c2cccnc2)cc1 (configuration not stated)	aSyn 5UTR act -93
COc1ccc(Nc2nc(N)c3ccccc3n2)c(OC)c1	aSyn 5UTR act -197.9
O=C(O)c1ccccc1-c1ccccc1C(=O)Nc1ccc(-c2nc3cc(Cl)ccc3o2)cc1	aSyn 5UTR act -77.3
Cc1ccc(-c2nn(-c3ccccc3)cc2/C=N/NC(=O)CSc2nnc(C)n2-c2ccccc2)cc1	aSyn 5UTR act -125
CCOC(=O)C1CCN(S(=O)(=O)c2c(Cl)ccc3nonc23)CC1	aSyn 5UTR act -309
CCOC(=O)c1ccc2nc(NC(C)=O)sc2c1	aSyn 5UTR act -126
Cc1nc(NC(=O)c2ccccc2)sc1-c1csc(Nc2ccc(C(=O)O)cc2)n1	aSyn 5UTR act -73.3
Cc1ccc(/C=N/Nc2nc(C(C)(C)C)cs2)o1	aSyn 5UTR act -123
Cc1cccc(NC(=O)c2ccc(N3CCCCC3)c([N+](=O)[O-])c2)n1	aSyn 5UTR act -156.9
CSc1ccccc1NC(=O)Nc1cccc(F)c1	aSyn 5UTR act -82.1
Brc1ccccc1/C=N/Nc1ccccn1	aSyn 5UTR act -131
CC1=CCC(/C=N\Nc2nnc3c(n2)[nH]c2ccccc23)CC1 (configuration not stated)	aSyn 5UTR act -65
CCc1ccc(/C=N\NC(=O)c2ccc(Br)o2)s1	aSyn 5UTR act -167
CC(/C=C/c1ccc(N(C)C)cc1)=N\N=C(/N)SC1CC(=O)N(c2ccc(C(=O)O)cc2)C1=O (configuration not stated)	aSyn 5UTR act -68
O=C1NC(=S)N/C1=C/c1ccc2ccccc2c1	aSyn 5UTR act -84
CC(=O)Nc1nnc(COc2ccc(Cl)cc2)s1	aSyn 5UTR act -108.6
O=C(CCc1ccccc1)Nc1cc2c(cc1Cl)OCCO2	aSyn 5UTR act -135
CCOC(=O)c1ccc(-c2c(-c3cc(OC)c(OC)c(OC)c3)noc2C)cc1F	none
N#Cc1cn(-c2ccccc2)nc1-c1ccc2c(c1)OCCO2	aSyn 5UTR act -184
O=C(COc1ccccc1[N+](=O)[O-])Nc1cccnc1	aSyn 5UTR act -72
O=C(Nc1nccs1)c1ccc(Cl)s1	aSyn 5UTR act -105.6
Cc1ccc2nc(N3C(=O)C(O)=C(C(=O)c4cc5ccccc5o4)C3c3cccs3)sc2c1 (configuration not stated)	aSyn 5UTR act -85
Cc1cc(C(=O)CN2C(=O)NC(CC(C)C)C2=O)c(C)n1-c1ccccc1F (configuration not stated)	aSyn 5UTR act -148
O=C(c1ccc(F)cc1)c1cc2ccccc2o1	aSyn 5UTR act -171
O=[N+]([O-])c1cc(-c2nnc(C34CC5CC(CC(C5)C3)C4)o2)cc([N+](=O)[O-])c1	aSyn 5UTR act -97
Nc1nc(-c2ccccc2)cn1/N=C/c1ccccc1	aSyn 5UTR act -138
COc1ccccc1C(=O)CSc1ccccn1	aSyn 5UTR act -95
Cc1cccc(/C(N)=N/OC(=O)c2ccc3c(c2)OCO3)c1	aSyn 5UTR act -115.9
Cc1cc(OCc2nc(-c3cccnc3)no2)c(C)cc1Br	aSyn 5UTR act -68
Cc1ccc(-c2csc(-c3c[nH]c4ccccc34)n2)c(C)c1	aSyn 5UTR act -92
CC1=CCC(COC(=O)Nc2ccccc2)CC1 (configuration not stated)	aSyn 5UTR act -139
O=[N+]([O-])c1ccccc1CSc1nnc2ccccn12	aSyn 5UTR act -121
N/C(=N\OC(=O)N1CCOCC1)c1ccccc1	aSyn 5UTR act -64
CCN1C(=Nc2ccc(Cl)cc2)SC/C1=C\C(=O)OC	aSyn 5UTR act -81
NC(=O)C1=C[C@H](C2CCCCC2)C[C@H](OCc2ccc(CO)cc2)O1	aSyn 5UTR act -98.3
C[C@@H](C(=O)Nc1ccc2c(c1)OCCO2)n1nnc2ccccc2c1=O	aSyn 5UTR act -89.5
NC(=O)c1ccsc1NC(=O)c1cccs1	aSyn 5UTR act -164.5
CN(Cc1ccccc1)c1ncnc2c1cnn2-c1ccccc1	aSyn 5UTR act -168.7
O=c1[nH]cnc2nn(-c3ccccc3)nc12	aSyn 5UTR act -82.0
CC(C)(C)NC(=O)NCCc1ccccc1	aSyn 5UTR act -95
Nc1ccccc1C(=O)Nc1nccs1	aSyn 5UTR act -103.0
COC(=O)c1ccc(C)c(NS(=O)(=O)c2ccc(OC)cc2)c1	none
Cc1cc(C)n(CCc2nc(-c3cc4ccccc4o3)cs2)n1	aSyn 5UTR act -112
S=C(Nc1ccc(Cl)cc1)NC1CCCCC1	aSyn 5UTR act -73
Cc1ccc(-c2cc(C(=O)Nc3cccnc3)[nH]n2)c(O)c1C	aSyn 5UTR act -202
